# Measurements as given in PubChem BioAssay AID778 (Sanford-Burnham Center for Chemical Genomics, 2007).
# Out of some 96,000 compounds screened, about 20,000 (21%) were called active. Only a sample is shown. Values without a mark were called inactive.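 Rule for the calls: active = CYP2C19 inhibition above a set limit at 5 µM in the primary screen (cut at about 50% in these data); inactive = the rest.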
# Molecular target: Cytochrome P450 2C19 (Homo sapiens) (UniProt P33261)
# Assay: blockers of cytochrome P450 2C19 activity – biochemical, luminescence, ADME assay, primary screen (AID 778);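 note: plate controls were negative control wells for no effect and 2.5 mM tranylcypromine positive control for full effect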
# Conditions: CYP2C19 Supersomes, luciferin-H EGE luminescence, 30 min; at 5 µM; active compounds read high
# Chain of Cytochrome P450 2C19 (Homo sapiens) (P33261 whole entry, looked up): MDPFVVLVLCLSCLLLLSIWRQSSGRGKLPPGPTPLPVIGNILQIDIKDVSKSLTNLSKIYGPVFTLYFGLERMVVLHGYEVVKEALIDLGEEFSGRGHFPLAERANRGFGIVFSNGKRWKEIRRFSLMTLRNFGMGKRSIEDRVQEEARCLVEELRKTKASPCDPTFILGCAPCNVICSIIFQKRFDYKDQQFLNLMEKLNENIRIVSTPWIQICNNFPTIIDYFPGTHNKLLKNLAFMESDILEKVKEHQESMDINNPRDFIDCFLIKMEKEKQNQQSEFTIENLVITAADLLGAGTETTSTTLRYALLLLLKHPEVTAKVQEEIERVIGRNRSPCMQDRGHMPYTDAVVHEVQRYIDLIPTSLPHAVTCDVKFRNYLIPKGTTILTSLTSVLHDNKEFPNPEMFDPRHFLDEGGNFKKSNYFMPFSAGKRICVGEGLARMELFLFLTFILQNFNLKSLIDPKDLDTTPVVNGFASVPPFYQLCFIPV
row,Structure (SMILES),inhibition
1,CC(C)Cn1cnc2c1c(=O)n(CC(O)c1ccccc1)c(=O)n2CC(C)C (stereo not drawn),58.8% (active)
2,O=C(C(NS(=O)(=O)c1cccc2nsnc12)c1ccccc1)N1CCN(c2ccccn2)CC1 (stereo not drawn),35.6%
3,O=C(Cn1c(-c2ccc(Cl)cc2)noc1=O)N1CCN(c2ccccc2F)CC1,12.6%
4,COc1ccc(C2CC(=O)Nc3cc(C)c(C)cc32)c(OC)c1OC (stereo not drawn),94.5% (active)
5,Nc1ccc(-c2sc(N)nc2-c2ccccc2)cc1,61.8% (active)
6,O=C(O)c1cc2ccccc2c(=O)s1,15.6%
7,CCOC(=O)CSc1nncc2ccc(OC)c(OC)c12,11.3%
8,Cc1ccsc1C(=O)OCC(=O)c1cc2ccccc2o1,44.1%
9,CC(=O)CSc1nnc(CSc2ncccn2)n1C1CCCCC1,-8.3%
10,Cc1ccccc1OCc1nnc(SCC(=O)N2c3ccccc3Sc3ccc(Cl)cc32)o1,12%
11,Cc1ccc2c(c1)N(C(=O)CCC(=O)N1CCc3ccccc3C1)CCO2,39.4%
12,CCOC(=O)C1C(=O)C=C(c2ccc(OC)cc2)CC1c1ccco1 (stereo not drawn),28.1%
13,CCCC(O)(c1ccc(OC)cc1)C(CN(C)C)c1ccccc1 (stereo not drawn),-13.2%
14,C=CCn1c(C2CC(=O)N(c3ccc(C)cc3)C2)nc2ccccc21 (stereo not drawn),76.7% (active)
15,c1ccc2c(c1)OCC(c1nn3cnnc3s1)O2 (stereo not drawn),74.8% (active)
16,CC1CCCCC1NC(=O)C1CCCN1S(=O)(=O)c1cccc2nsnc12 (stereo not drawn),69.3% (active)
17,CCCCNC(=S)NNC(=O)c1cc(C)on1,26.1%
18,CC(=O)N1C(=O)C2(Nc3ccccc3N2)c2ccccc21,-7.6%
19,COc1ccc(OC)c(NC(=O)CN2CCN(C(=O)c3ccco3)CC2)c1,8.8%
20,CCOC(=O)c1sc(/N=C/Nc2nc(C)c(C(=O)OCC)s2)nc1C,7.2%
21,CCOc1cc(/C=C2/N=C(c3ccc(C(C)(C)C)cc3)OC2=O)cc(Cl)c1OS(C)(=O)=O,14.4%
22,Cc1ccc(CNC(=O)CCCNC(=O)c2ccc(Cl)cc2)n1C,60.2% (active)
23,Cc1cc2ncn(CCCCOc3ccccc3)c2cc1C,40.1%
24,Clc1cccc(N=C2NN=C(c3ccc4c(c3)OCCO4)CS2)c1,24.7%
25,CC(=O)Nc1ccc(N2C(=O)C3C4CC(=O)C(c5ccccc54)C3C2=O)cc1 (stereo not drawn),30.7%

row,Structure (SMILES),inhibition
1,COc1ccccc1NC(=O)[C@H](COCc1ccccc1)NC(=O)OC(C)(C)C,54.6% (active)
2,Oc1ccccc1CNc1ncc(Br)cc1Br,39.4%
3,COc1ccc2oc(C)c(NC(C)=O)c2c1,13.5%
4,CCCn1c(SCC(=O)Nc2cccc(C(=O)OCC)c2)nnc1-c1ccoc1C,32.5%
5,CCCc1cc(=O)oc2c(C)c(O)c(CN3CCCCC3)cc12,44.5%
6,O=C(c1ccccc1)c1cccn1CC(=O)N1CCN(c2ccc(F)cc2)CC1,33.3%
7,COC(=O)c1ccc(C2C(Oc3ccccc3C)C(=O)N2CCc2ccc(OC)c(OC)c2)cc1 (stereo not drawn),65.2% (active)
8,CCN(CC)CCn1c(=S)[nH]c2ncccc2c1=O,-16.9%
9,COc1ccc(C(=O)Nc2ccccc2C(=O)N/N=C/c2ccc(O)c(OC)c2)cc1,87.2% (active)
10,O=C(Nc1nsc(-c2ccccc2)n1)c1ccncc1,93.3% (active)
11,CC1Cc2ccccc2N1CC(=O)Nc1ccc2c(c1)OC(F)(F)O2 (stereo not drawn),97.3% (active)
12,CCN1CCN(c2c(Cl)cccc2NC(=O)c2ccc(Br)o2)CC1,16%
13,CC(C)(C)C(=O)c1cnc(Nc2ccccc2)s1,36.7%
14,COc1cc(NC(=O)N2CCOCC2)cc(OC)c1,-9.7%
15,O=C(NCc1ccccn1)c1c(O)c2c([nH]c1=O)CCCC2,11.7%
16,O=C(NCc1ccco1)C1CCCN(S(=O)(=O)c2cccc3nonc23)C1 (stereo not drawn),18.2%
17,CCOC(=O)c1c(-c2ccc(C)cc2C)csc1NC(=O)CSc1nnnn1C,27.2%
18,CN(C)/C=C1/Nc2ccccc2C1=O,14.3%
19,COc1cc(OC)cc(C(=O)NCCSCc2ccco2)c1,35%
20,O=C(Nc1ccc2c(c1)OCCO2)c1cnccn1,14.5%
21,CCCCc1cc(=O)oc2cc(C)cc(OCc3nn[nH]n3)c12,11.2%
22,O=C(NC1=NCCS1)[C@H](Cc1ccccc1)N1C(=O)c2ccccc2C1=O,57.5% (active)
23,CSCCC(NC(=O)COc1ccccc1)C(=O)OCC(=O)c1cc2ccccc2o1 (stereo not drawn),28.3%
24,C=CCOC(=O)C1=C(C)NC(C)=C(C(=O)OCC=C)C1c1cccs1,77% (active)
25,COC(=O)Cc1cc(=O)oc2c(C)c(O)ccc12,17.9%

row,Structure (SMILES),inhibition
1,COCCN(CC(=O)Nc1ccccc1C)S(=O)(=O)c1ccc(S(=O)(=O)N2CCCC2)cc1,5.4%
2,Cc1ncc(CC(=O)n2cc(C(=O)c3cc(Cl)ccc3O)cn2)s1,61% (active)
3,CCOC(=O)N1CCN(Cc2nc(N)nc(Nc3ccc(C)cc3)n2)CC1,36.2%
4,O=C(CSC1=Nc2ccccc2C2=NC(c3ccccc3)C(=O)N12)NCC1CCCO1 (stereo not drawn),29.1%
5,COC(=O)[C@H](C(C)C)n1c(C)c(C(C)=O)c(C(C)=O)c1C,6.6%
6,O=C(CNS(=O)(=O)c1cccc(C(F)(F)F)c1)Nc1ccccc1F,74.7% (active)
7,Cc1cccc2c(=O)n3c(nc12)CCCCC3,28.1%
8,COc1ccc(CCNC(=O)C2CCN(c3nn4c(=O)cc(C)nc4s3)CC2)cc1OC,-7%
9,O=C(CN1CCN(C(=O)c2cccc(F)c2)CC1)Nc1ccccc1F,42.8%
10,O=C(O)CSC(NC(=O)c1cccnc1)(C(F)(F)F)C(F)(F)F,-13.3%
11,O=C1COc2ccc(NC(=O)N3CCN(c4ccc(F)cc4)CC3)cc2N1,8%
12,O=C(O)CCCC(=O)Nc1ccccc1-n1ccnc1,-4.7%
13,NC(=O)c1ccccc1NC(=O)c1ccccc1F,-8.5%
14,CCOC(=O)CSC1=C(C#N)C(c2ccco2)C(C(=O)OCc2ccccc2)=C(C)N1 (stereo not drawn),72.5% (active)
15,O=C(OC1CCCCC1=O)c1cccc(S(=O)(=O)NCc2ccccc2)c1 (stereo not drawn),41.1%
16,Cc1cc(NC(=O)COC(=O)c2ccc(F)c(S(=O)(=O)N3CCOCC3)c2)no1,8.2%
17,CCCCC(=O)N(c1ccc(OC)cc1)C1C=CS(=O)(=O)C1 (stereo not drawn),19.8%
18,O=C(c1ccco1)N1CCN=C1SCc1cccc(Cl)c1,20.6%
19,COc1cc(OC)c(-n2c(C)cc(C=O)c2C)cc1Cl,93.2% (active)
20,CCn1c(SCC(=O)Nc2ccc(S(=O)(=O)Nc3onc(C)c3C)cc2)nnc1-c1ccccc1,16.5%
21,CC(C)(C)c1ccc(NC(=O)NCc2ccco2)cc1,2%
22,Cc1ccccc1C(=O)N1CCC(C(=O)Nc2ccc(S(=O)(=O)N(C)C(C)C)cc2)CC1,25.1%
23,O=C(CSc1ccccc1)Nc1ccc(NC(=O)c2ccco2)cc1,22%
24,O=C(Cn1nnc2ccccc2c1=O)Nc1cc(C(F)(F)F)ccc1N1CCOCC1,31%
25,COc1ccc(NC(=O)C(CC(C)C)NS(=O)(=O)c2ccc3c(c2)CCN3C(C)=O)cc1OC (stereo not drawn),31.2%

row,Structure (SMILES),inhibition
1,O=C(Cc1ccc2c(c1)CCCC2)Nc1ccccc1Cl,27.1%
2,CC(C)Nc1nc(N(c2ccccc2)c2ccccc2)nc(-n2ccnc2)n1,39.2%
3,Fc1ccc(OCc2nn3c(Cn4nnc5ccccc54)nnc3s2)cc1,26.6%
4,COc1ccc2c(c1OC)C(=O)OC2c1c(O)nc(SC)n(-c2ccccc2)c1=O (stereo not drawn),-15.5%
5,Cc1cc([N+](=O)[O-])c(N2CCC[C@@H]2C(=O)O)c([N+](=O)[O-])c1,-5.1%
6,CCC(C)(NC(=O)c1ccccn1)C(=O)NC1CCCCC1 (stereo not drawn),17.6%
7,C=CCN(c1ccc(C(N)=O)cc1)S(C)(=O)=O,-3.9%
8,Cc1cc(C(=O)CSc2nc(N)cc(=O)[nH]2)c(C)n1CCc1ccc(Cl)cc1,37%
9,COC(=O)c1ccc(NC(=O)CSc2nnc(CNc3ccc(OC)cc3)n2C)cc1,29.7%
10,CCOC(=O)c1c(NC(=S)Nc2ccccc2)sc2c1CCN(C)C2,26.5%
11,Cc1cc(N2CCCC2)n2nc(C)c(-c3ccccc3)c2n1,-17.7%
12,c1ccc(-c2nnc(SCc3nc4ccccc4[nH]3)o2)cc1,95.2% (active)
13,Cc1cccc(C)c1-n1c(C)cc(/C=C2\C(=O)NN(c3ccccc3)C2=O)c1C,36.4%
14,CC1=CC(C)(C)N(C(=O)CSc2nnc(-c3ccccc3)o2)c2ccc(C)cc21,25.2%
15,Cc1ccc(C)c(S(=O)(=O)n2cnc3ccccc32)c1,-11.2%
16,CCOC(=O)c1[nH]cnc1C(=O)NC1CCCCC1,18.3%
17,CC(c1ccco1)N(C(=O)Nc1ccccc1)C1CCCCC1 (stereo not drawn),76.2% (active)
18,CN1/C(=c2/s/c(=C3/C(=O)N(c4ccccc4)NC3=Nc3ccccc3)n(C)c2=O)C(C)(C)c2ccccc21,38.5%
19,COc1ncnc2c1N=C1CC(C)(C)CC(N)=C1S2,4.5%
20,Cc1cc(=O)cc(C)[nH]1,4.5%
21,CCOC(=O)n1c(SCC(=O)N(CC)CC)nc2ccccc21,2.8%
22,COCCn1c(C)cc(C2=NNC(=Nc3ccc(F)cc3)SC2)c1C,20.2%
23,O=C(NCCC1=CCCCC1)C1CCN(Cc2cnn(-c3ccccc3)c2-n2cccc2)CC1,25.4%
